Activity calls are given as the source filed them. The calls were made as follows: active = hit-call score of the fitted dose curve at least 0.9, where 1 is the maximum; inactive = score below 0.9.

This assay can be described thus: ATG_ERE_CIS: Attagene CIS-FACTORIAL HepG2 Assay for Estrogen Response Element (ERE) (AID 2282940). The settings on record: HepG2 ERE cis-reporter, Attagene RNA transcript; actives raise or lower the signal. As for the experimental part:
ATG_CIS is a cell-based, multiplexed-readout assay that uses HepG2, a human liver cell line, with measurements taken at 24 hours after chemical dosing in a 24-well plate.ATG_ERE_CIS is one of 52 assay component(s) measured or calculated from the ATG_CIS assay. It is designed to make measurements of mRNA induction, a form of inducible reporter, as detected with fluorescence intensity signals by Reverse transcription polymerase chain reaction (RT-PCR) and Capillary electrophoresis technology.Data from the assay component ATG_ERE_CIS was analyzed into 1 assay endpoint. This assay endpoint, ATG_ERE_CIS, was analyzed with bidirectional fitting relative to DMSO as the negative control and baseline of activity. Using a type of inducible reporter, measures of mRNA for gain or loss-of-signal activity can be used to understand the reporter gene at the transcription factor-level as they relate to the gene ESR1. Furthermore, this assay endpoint can be referred to as a primary readout, because this assay has produced multiple assay endpoints where this one serves a reporter gene function. To generalize the intended target to other relatable targets, this assay endpoint is annotated to the nuclear receptor intended target family, where the subfamily is steroidal.
Human liver HepG2 cells are transiently transfected with multiple reporter transcription units (MRTUs) in 6-well plates using FuGene 6 reagent (Roche; 3 ml FuGene/1 mg DNA). The MRTU constructs are regulated by a cis-regulating element (promoter). […] A major difference between the CIS and TRANS system is that in CIS activities of endogenous TFs are measured, whereas the TRANS assay evaluates changes in activities of exogenous, chimeric NR-Gal4 proteins. […] At the end of 24 hour incubation, total RNA was isolated using TriZol reagent (Invitrogen). The isolated RNA is then reverse-transcribed using oligo(dT) primer and Mo-MLV reverse transcriptase (Invitrogen) with DNAse I (Ambion) treatment for 30 min. The one-tenth of the produced cDNA was amplified by PCR using Taq DNA polymerase (Invitrogen) and two reporter sequence-specific primers. The PCR products were fluorescently labeled by primer extension with 6-arboxyfluorescein (6-FAM) 5'-labeled reporter sequence-specific primer (2 min at 95 C, 20 s at 68 C and 10 min at 72 C) and these products were digested with 5U of HpaI (New England Biolabs) for 2h at 37 C. The fragments were purified using Qiaquick PCR columns (Qiagen), analyzed on an ABI 3130xL genetic analyzer (Applied Biosystems) with peak positions identified by using a set of X-rhodamine (ROX)-labeled MapMarker1000 molecular weight standards (BioVentures). The raw capillary electrophoresis data was processed using Attagraph software (Attagene).
The term AC50 denotes the concentration giving half of the maximal activity seen. Take `Cc1cc(C2CC2)nc(Nc2ccccc2)n1`: the AC50 is 12.8 µM (active).

Take `COP(=O)(OC)SCn1c(=O)oc2cc(Cl)cnc21`: the result was inactive.

In the case of `Nc1c(Cl)cc([N+](=O)[O-])cc1Cl`, the AC50 was 28.2 µM (active).

Take `CCCCOC(=O)[C@@H](C)Oc1ccc(Oc2ccc(C#N)cc2F)cc1`: the compound was called inactive.

In the case of `CCc1cccc(CC)c1N(COC)C(=O)CCl`, the call was inactive.

Take `CNC(=O)ON=C(SC)C(=O)N(C)C`: the AC50 is 15.7 µM (active).

For the compound `CSc1nc(NC(C)C)nc(NC(C)C)n1`, the call was inactive.

On to `CNC(=O)Oc1cccc2c1OC(C)(C)O2`, for which the AC50 is 29.5 µM (active).

Turning to `O=[N+]([O-])c1cc(C(F)(F)F)c(Cl)c([N+](=O)[O-])c1Nc1ncc(C(F)(F)F)cc1Cl`, the compound was called inactive.

Regarding `COP(=O)(OC)OC(Br)C(Cl)(Cl)Br` (stereo unspecified), the outcome was inactive.

Consider `CC[C@H](C)[C@H]1O[C@]2(C=C[C@@H]1C)C[C@@H]1C[C@@H](C/C=C(\C)[C@@H](O[C@H]3C[C@H](OC)[C@@H](O[C@H]4C[C@H](OC)[C@@H](NC)[C@H](C)O4)[C@H](C)O3)[C@@H](C)/C=C/C=C3\CO[C@@H]4[C@H](O)C(C)=C[C@@H](C(=O)O1)[C@]34O)O2`, for which the call was inactive.
